From PubChem BioAssay AID431 (Sanford-Burnham Center for Chemical Genomics, 2006) come the findings set out here.

Out of some 63,000 compounds screened, about 1,100 (1.7%) were called active. The sample as a whole holds a higher share of actives than the screen did. Measured potencies and affinities stand elsewhere. Unmarked numbers belong to inactive results.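 Rule for the calls: active = compounds whose percent cytotoxicity in the single-dose primary screen, scaled between solvent and toxic-drug controls, exceeds 50; inactive = the rest.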

The nature of the assay: cytotoxicity in KRAS-transformed pancreatic duct cells, primary screen, cell-based, fluorescence, HTS (AID 431).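 Note: 0% = DMSO solvent wells and 100% = doxorubicin-treated wells.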 Conditions: HPDE-C7K KRASV12 cells, Alamar Blue viability, 48 h; at 10 µM; stronger effect = higher value. On the technique in general: Resazurin is reduced to fluorescent resorufin, in cell work by metabolically active cells.
Consider `CCOc1ccc(-c2n[nH]c(C)c2-c2ccccc2OC)c(O)c1`, for which the cytotoxicity was -3.5%.
On to `N=c1c2c(-c3ccccc3)c(-c3ccccc3)n(Cc3ccco3)c2ncn1CCN1CCOCC1`, for which the cytotoxicity is 32.6%.
`Cn1c(=O)n(CC(=O)OCc2ccccc2)c(=O)c2c1nc1n2CCCN1C1CCCCC1`: the cytotoxicity was 0.1%.
`CC(C)(C)c1ccc(Cn2nnc3c(=O)[nH]c(C4CCN(C(=O)Cc5cccs5)CC4)nc32)cc1`: the cytotoxicity is 8.5%.
The figure for `O=C(CCN1CCc2ccccc21)c1ccc2c(c1)OCCO2` is 4.4%; for `Clc1ccc(-c2ccc(-c3nn4c(-c5ccco5)nnc4s3)o2)cc1` it is -10%; for `O=C(Nc1ccccc1C(=O)N1CCOCC1)c1ccco1` it is 3.4%.
Then `Cc1ccc(SCc2cc(=O)[nH]c(N3CCN(Cc4ccc5c(c4)OCO5)CC3)n2)cc1`, with 0.2%; and `CCn1c2ccccc2c2cc(NC(=O)c3ccco3)ccc21`, with 66.2% (active).
The figure for `COc1cccc(-c2nnc(NC(=O)c3ccc(S(=O)(=O)N(CC(C)C)CC(C)C)cc3)o2)c1` is 55.5% (active).
Take `CCCNC(=O)Nc1cc(OCC)c(N2CCOCC2)cc1OCC`: the cytotoxicity is 2.8%.
The figure for `COc1ccccc1NC(=O)CSc1nnc(-c2ccncc2)o1` is -3.6%; for `O=C1CC(SCc2nc3ccccc3[nH]2)C(=O)N1c1cccc(F)c1` (stereo not given) it is -0.8%.
`CCOC(=O)N1CCN(c2c(-c3ccccc3)c3cc(Cl)ccc3[nH]c2=O)CC1`: the cytotoxicity was -2.7%.
The figure for `CCOC(=O)c1cnn(-c2ccccc2)c1NC(=O)c1cccs1` is 0.1%.
Then `CC(C)Cn1c(Br)nc2c1c(=O)n(CCC#N)c(=O)n2C`, with -5.5%.
Then `O=C(Nc1nnc(-c2cccs2)o1)c1cccc(C(F)(F)F)c1`, with 77.3% (active); and `O=C(CN1C(=O)CCS(=O)(=O)c2ccccc21)Nc1cccc(Cl)c1`, with 2.5%.
Take `O=C1CC(c2ccco2)CC(O)=C1C=NCCO` (stereo not given): the cytotoxicity is -9.5%.
Then `CN1CCN(S(=O)(=O)c2ccc(NC(=O)c3cccs3)cc2)CC1`, with -16.7%; and `O=C(NCc1ccco1)c1cccc(NC(=O)c2ccccc2)c1`, with 33.2%.
With `O=C(C1CCCN(S(=O)(=O)c2ccc(Br)s2)C1)N1CCCCCC1` (stereo not given), the cytotoxicity is -15.2%.
Take `COc1cccc(N(CC(=O)Nc2ccccc2C)S(C)(=O)=O)c1`: the cytotoxicity was 14.1%.
With `N#Cc1nc(-c2ccc(OCc3ccccc3)cc2)oc1NCc1cccnc1`, the cytotoxicity was 12.7%.
Then `CN(C)CCCNc1ncnc2c1cnn2-c1ccccc1`, with 0.7%; and `COc1cc2c(cc1OC)C(/C(C#N)=N\O)=NC(C)(C)C2`, with 7%; and `O=C(O)c1cccc(S(=O)(=O)Nc2ccc3oc(=O)sc3c2)c1`, with 6.5%.
Turning to `COc1cc(NC(=O)Nc2ccccc2OC)c(OC)cc1NC(=O)CN1CCCCC1`, the cytotoxicity is 48.5%.
Then `C=CCn1c(C)cc(C(=O)CSc2nnc(NCc3ccccc3)s2)c1C`, with 64.7% (active); and `COc1cc(NC(=O)c2ccccc2)c(OC)cc1NC(C)=O`, with -2.1%; and `Cc1ccc2c(c1)-c1ccccc1S(=O)(=O)N2`, with 11.5%.
Then `Cc1cc(C(=O)CN2C(=O)NC(c3ccccc3)(c3ccccc3)C2=O)c(C)n1Cc1ccco1`, with 3.5%.
`O=C(O)c1ccc2c3c(ncnc13)-c1ccccc1C2=O`: the cytotoxicity is 75.9% (active).
The figure for `C=CCn1cnc2c(c1=O)c1nc3ccccc3nc1n2Cc1ccccc1` is -3.7%; for `Cc1nnc(NC(=O)CSc2nnc(CNC(=O)c3ccccc3)n2-c2ccccc2)s1` it is -0.6%.
The figure for `Cc1ccc(S(=O)(=O)N2CCCCC2)cc1C(=O)c1nccn1C` is -13.8%; for `CCOc1cc2c(C)cc(=O)oc2cc1Cl` it is 0.2%.
The figure for `COC(=O)CSC1=C(C#N)C(c2ccccc2)CC(=O)N1` (stereo not given) is -15.7%; for `COc1ccccc1C1=NOC(Cn2c(=O)c3c(ncn3C)n(C)c2=O)C1` (stereo not given) it is -17.3%; for `CCCCn1cnc2sc3c(c2c1=N)CCCC3` it is -7.6%.
Regarding `CCOc1ccc(OCc2ccc(C(=O)O)o2)cc1`, the cytotoxicity is -2.9%.
Then `COc1cc(-c2nnc3sc(-c4cccs4)nn23)cc(OC)c1OC`, with 62.9% (active); and `CCCCNC(=O)c1ccccc1C(=O)NCCCC`, with -2.3%; and `CCOC(=O)c1c(NC(=O)CSc2n[nH]c(N)n2)sc(CC)c1C`, with 0%.
The figure for `COc1ccccc1C(=O)Nc1nnc(-c2ccc(Cl)cc2)o1` is -0.6%.
The figure for `CC1(C)CC(=O)C2=C(C1)Oc1ncn(CCCn3ccnc3)c(=N)c1C2c1ccccc1` (stereo not given) is 9.8%; for `Cc1ccc(NC(=O)CSc2nccc(=O)[nH]2)c(S(=O)(=O)N2CCOCC2)c1` it is 2.7%; for `Cn1c(-c2ccc(F)cc2)cnc1SCC(=O)N1CCCCC1` it is -5.4%.
Regarding `Cc1cc(NCCN2CCOCC2)n2ncc(-c3ccc(Cl)cc3)c2n1`, the cytotoxicity is 17%.
The figure for `CC(C)(C)NC(=O)Cn1c(SCC(=O)N2CCCCCC2)nc2ccccc21` is -0.2%; for `COc1ccc(CCNC(=O)C2=COCCO2)cc1` it is -8.1%.
Then `O=C(COC(=O)c1c2c(nc3ccccc13)CCCC2)Nc1ccc2c(c1)OCO2`, with 53.6% (active); and `CCN(C(=O)CSc1nnc(Cn2nnc3ccccc32)o1)c1nc(-c2ccccc2)cs1`, with -0.5%.
Then `CCC(C)[C@H](NC(=O)NCc1cccs1)C(=O)OC` (stereo not given in full), with 7.9%; and `O=C(CC1Sc2ccccc2NC1=O)Nc1cccc(C(=O)O)c1` (stereo not given), with 2.1%.
Consider `C/C=C/Cn1c(SCc2ccccc2)nc2c1c(=O)[nH]c(=O)n2C`, for which the cytotoxicity was 1.2%.
The figure for `CC1(C)CC(=O)c2cnc(NC(=O)CCc3ccccc3)nc2C1` is -12.6%.
Then `CCOC(=O)c1c(NC(N)=O)sc(C)c1C`, with 7.3%; and `COc1ccc(C(=O)CSc2nnc(-c3ccco3)n2C)cc1`, with 5.8%; and `CC(=O)c1sc(NC(=O)c2ccc(Cn3cc(Br)cn3)o2)nc1C`, with 1.1%.
Then `COc1ccc(CCn2c(N)c(C(=O)NCc3ccco3)c3nc4ccccc4nc32)cc1OC`, with 57.5% (active).
Take `COC(=O)c1ccc(CN2C(=O)NC3(CCCCC3C)C2=O)o1` (stereo not given): the cytotoxicity is 3.4%.
The figure for `COC(=O)c1nnn(-c2nc(N3CCCCC3)nc(N3CCCCC3)n2)c1C` is -3.1%; for `Cc1ccc2c(c1)nnn2C1CCN(C(=O)c2cccs2)CC1` it is -4.8%; for `O=C(Nc1ccc(F)c(Cl)c1)c1ccc2c(=O)n3c(nc2c1)CCCCC3` it is -3.7%.
The figure for `CCOC(=O)CSc1nc(N)c(C#N)c(-c2ccc(OC)cc2)c1C#N` is -14.8%; for `Fc1cc2ncn(Cc3ccccc3)c2cc1F` it is -20.3%.
The figure for `COc1cc(C2Nc3cccc4cccc(c34)N2)ccc1OC(C)=O` is 50.8% (active).
For `CCOC(=O)N1CCN(C(=O)c2ccc3c(c2)NC(=O)C(N2CCOCC2)S3)CC1` (stereo not given), the cytotoxicity is -7.4%.
The figure for `COc1ccc(NC(=O)N2CCCCC2)cc1` is -3.1%; for `CCCCn1c(=N)n(CC(O)COc2cccc(C)c2)c2ccccc21` (stereo not given) it is 50.9% (active); for `CN(C)CC(=O)Nc1cc(C(F)(F)F)ccc1Cl` it is -7.9%.
The figure for `CCN(CC)C(=O)CSc1nc(C)cc(-c2cccs2)c1C#N` is 2.8%; for `COc1ccc(NS(=O)(=O)c2cc(OC)ccc2NC(=O)c2cc(C)oc2C)cc1` it is 48.5%; for `COc1ccc(C(=O)CN2C(=O)NC3(CCCc4ccccc43)C2=O)cc1OC` (stereo not given) it is 3.3%.
Then `O=C(/C=N\O)NCCCNCc1ccccc1`, with 11%.
Turning to `O=C1c2oc3ccc(F)cc3c(=O)c2C(c2ccc(F)cc2)N1CCCN1CCOCC1` (stereo not given), the cytotoxicity was -15.7%.
With `CCn1c(SCC(=O)N2CCCC2)nc2c1c(=O)n(C)c(=O)n2C`, the cytotoxicity is -12.3%.
Then `CCNc1sc(C(=O)c2cccs2)c(N)c1-c1nc2ccccc2s1`, with 74.9% (active); and `CC1(C)Cc2c(C#N)c(N3CCN(C(=O)c4ccco4)CC3)nc(-c3ccco3)c2CS1`, with 44.2%.
`CCn1ncc(C2=NOC(C(=O)NCc3ccc(Cl)cc3)C2)c1C` (stereo not given): the cytotoxicity was 59.3% (active).
Consider `CCCn1c(=O)c(C(=O)Nc2nnc(CC)s2)c(O)c2ccccc21`, for which the cytotoxicity was 14.3%.
The figure for `Cc1ccc(-c2nnn(CC(=O)N(Cc3cccs3)C(C(=O)NC(C)(C)C)c3ccco3)n2)o1` (stereo not given) is -2.9%.
For `CCN(c1ccccc1)S(=O)(=O)c1ccc(C(=O)Nc2nnc(COC)o2)cc1`, the cytotoxicity is 44.5%.
Then `CCC(=O)N(CCc1ccccc1C)Cc1cc2cc3c(cc2[nH]c1=O)OCO3`, with -20.6%; and `COc1ccc(CCNC(=O)c2c(O)c3cccc4c3n(c2=O)CC4)cc1OC`, with 3.1%.
The figure for `CCOc1cc(C)c(Cl)cc1S(=O)(=O)n1cnc2ccccc21` is 7.1%.
The figure for `CCOC(=O)N1CCN(C(=O)CSc2nnc(-c3cccs3)o2)CC1` is 4.2%; for `Cc1cc(NC(=O)C23CCC(C)(C(=O)O2)C3(C)C)no1` (stereo not given) it is 1.7%; for `Cn1c(-c2ccc3c(c2)OCO3)cnc1N` it is 8.4%.
`CCCc1[nH]n(-c2nc3ccccc3s2)c(=O)c1C=NCCN1CCOCC1`: the cytotoxicity is 24.1%.
The figure for `CC1(C)Cc2c(c(N3CCOCC3)nc3snc(Br)c23)CO1` is -11%.
As to `CCSc1nnc(NC(=O)c2cccs2)s1`, the cytotoxicity is 22.4%.
The figure for `COc1ccccc1-c1cc(C(=O)Nc2cccnc2)no1` is 71.3% (active); for `O=C(Cc1cccs1)NCc1ccco1` it is 6.7%.
Take `CCC(C(=O)c1ccc(O)cc1)c1ccccc1` (stereo not given): the cytotoxicity is 18.5%.
Then `C=CCOC(=O)C1=C(C)NC(SCC(=O)N(CC)CC)=C(C#N)C1c1ccco1` (stereo not given), with -4.1%; and `COc1ccc(-c2coc3c(CN4CCCCC4)c(O)c(CN4CCCCC4)c(O)c3c2=O)cc1`, with 54.7% (active); and `O=C(Cc1cccs1)N1CCCC(c2nc3c(nnn3Cc3ccc(F)cc3)c(=O)[nH]2)C1` (stereo not given), with 8.4%.
Then `O=C1NCCN1C(=O)C12CC3CC(CC(C3)C1)C2`, with -2.7%.
The figure for `O=C(Nc1c(C(=O)O)oc2ccc(Br)cc12)c1ccccc1` is 31.7%; for `O=C(CSc1nc(-c2ccc(F)cc2)cs1)NC(=O)NCc1ccco1` it is 1%; for `Cc1ccc(C)c(Cn2c(=O)n(CCC(=O)NCc3ccco3)c(=O)c3ccccc32)c1` it is 3%.
As for `Clc1ccc(-c2nnc(-c3ccc(Br)o3)o2)c(Cl)c1`, the cytotoxicity was 19.1%.
As to `CCOc1ccc2[nH]c(=O)c(CN(Cc3ccco3)C(=O)c3ccc(Br)cc3)cc2c1`, the cytotoxicity was 21.8%.
Then `COCc1cc(=O)[nH]c(Nc2nc3ccc(C)cc3o2)n1`, with 50.7% (active); and `CCCSCCCNC(=O)Cn1cc2c(n1)CCC(C)C2` (stereo not given), with 4.6%; and `COc1cccc(Oc2nnnn2-c2ccccc2)c1`, with -16.1%.
For the compound `O=C(COc1ccccc1)N(Cc1ccco1)c1ccc(O)cc1`, the cytotoxicity is -5.3%.
Regarding `COc1cccc(C2=NOC(C(=O)NC(C)(C)C)C2)c1` (stereo not given), the cytotoxicity is 0.2%.
